Results as given in PubChem BioAssay (NCI).
About 83,000 compounds went through this panel and 20% of them were active in at least one assay; those are over-represented in the sample as a whole.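 Cell lines were cultured in 96-well plates, exposed to a single compound concentration, and assessed for percent growth 48 hours later.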 The source made the active and inactive calls. Rule for the calls: active = growth percent below 10; inactive = the rest. *1 amine or outer side, *2 acyl side, *3 side chain or, on linkers, in order; H or OH if unused. Where a SMILES comes first, the peptide text is derived from it. Bridges are numbered along the chain shown (N, C = ends). Roman numbers before positions name the chains, in order. [ ]: non-standard residue; d: D form. Actinocin(1to9) = Cc1c2oc3c(C)ccc(C(=O)[*:2])c3nc-2c(C(=O)[*:1])c(N)c1=O; NMeV = CN[CH](C(=O)O)C(C)C; Sar = CNCC(=O)O

Columns and labels:
Test in all cases: NCI-60 one-dose screen, 48 h (100 = growth as untreated, 0 = no growth, -100 = all killed)
Conditions in all cases: 10 µM unless noted
SR leukemia = tested on: SR leukemia
RPMI-8226 leukemia = tested on: RPMI-8226 leukemia
OVCAR-5 ovarian = tested on: OVCAR-5 ovarian
OVCAR-4 ovarian = tested on: OVCAR-4 ovarian
SK-OV-3 ovarian = tested on: SK-OV-3 ovarian
OVCAR-3 ovarian = tested on: OVCAR-3 ovarian
HS 578T breast = tested on: HS 578T breast
NCI/ADR-RES ovarian = tested on: NCI/ADR-RES ovarian
IGROV1 ovarian = tested on: IGROV1 ovarian
OVCAR-8 ovarian = tested on: OVCAR-8 ovarian

Measured: growth

Cc1cc(=O)oc2cc(O)cc(O)c12
inactive: SR leukemia 106% | RPMI-8226 leukemia 111% | OVCAR-5 ovarian 96.4% | OVCAR-4 ovarian 104% | SK-OV-3 ovarian 104% | OVCAR-3 ovarian 99.2% | HS 578T breast 106% | NCI/ADR-RES ovarian 108%

Oc1cc(Cl)ccc1Cc1ccc(Cl)cc1O
inactive: SR leukemia 59.1% | RPMI-8226 leukemia 18.7% | OVCAR-4 ovarian 30.1% | SK-OV-3 ovarian 90.8% | IGROV1 ovarian 82.5% | OVCAR-3 ovarian 40.2%

Cc1ccc(/C=C2\CNC/C(=C\c3ccc(C)cc3)C2=O)cc1
active: SR leukemia -2.99% | RPMI-8226 leukemia -30.6% | OVCAR-5 ovarian -28.4% | OVCAR-4 ovarian 9.79% | IGROV1 ovarian -71.2% | OVCAR-3 ovarian -58.5% | NCI/ADR-RES ovarian -51.3%
inactive: SK-OV-3 ovarian 30.5%

S=C(S)OCN1CCOCC1
inactive: SR leukemia 65.2% | RPMI-8226 leukemia 100% | OVCAR-5 ovarian 97.6% | OVCAR-4 ovarian 56.5% | SK-OV-3 ovarian 98.9% | IGROV1 ovarian 56.5% | OVCAR-3 ovarian 118% | NCI/ADR-RES ovarian 96.2%

O=C1/C(=C\c2ccc([N+](=O)[O-])cc2)CS(=O)(=O)C/C1=C/c1ccc([N+](=O)[O-])cc1
active: SR leukemia 0.134% | RPMI-8226 leukemia -19.4% | OVCAR-5 ovarian -99% | OVCAR-4 ovarian -90.2% | SK-OV-3 ovarian -43.3% | IGROV1 ovarian -82.4% | OVCAR-3 ovarian -90.1% | NCI/ADR-RES ovarian -80.4%

[Cl-].[Rh+3].c1ccc(-c2ccnc3c2ccc2c(-c4ccccc4)ccnc23)cc1.c1ccc(-c2ccnc3c2ccc2c(-c4ccccc4)ccnc23)cc1.c1ccc(-c2ccnc3c2ccc2c(-c4ccccc4)ccnc23)cc1
active: OVCAR-5 ovarian -2.79%
inactive: SR leukemia 89.4% | RPMI-8226 leukemia 91.1% | OVCAR-4 ovarian 84.8% | SK-OV-3 ovarian 77.9% | IGROV1 ovarian 66.5% | OVCAR-3 ovarian 69.8% | NCI/ADR-RES ovarian 95.7%

COC1=CC(=O)c2c(O)c3c(c(O)c2C1=O)CC(C)(O)OC3 (centres undefined)
active: OVCAR-4 ovarian -12.8% | OVCAR-3 ovarian -0.531% | NCI/ADR-RES ovarian -4.8%
inactive: SR leukemia 14.3% | RPMI-8226 leukemia 34.7% | OVCAR-5 ovarian 35.4% | SK-OV-3 ovarian 86.9% | HS 578T breast 67.2%

CCCCCCCCCCCCCCCCCC1=NCCCN1CCO
inactive: SR leukemia 95.6% | RPMI-8226 leukemia 103% | OVCAR-5 ovarian 98.5% | OVCAR-4 ovarian 112% | SK-OV-3 ovarian 97.6% | IGROV1 ovarian 105% | OVCAR-3 ovarian 114% | HS 578T breast 101% | NCI/ADR-RES ovarian 105%

CC(C)(C)c1ccc(O)c(-c2ccccc2)c1
inactive: SR leukemia 57.7% | RPMI-8226 leukemia 97.1% | OVCAR-5 ovarian 111% | OVCAR-4 ovarian 127% | SK-OV-3 ovarian 114% | IGROV1 ovarian 108% | OVCAR-3 ovarian 111% | NCI/ADR-RES ovarian 106%

CCC(C)C1NC(=O)C(NC(=O)c2c3nc4c(C(=O)NC5C(=O)NC(C(C)CC)C(=O)N6CCCC6C(=O)N(C)CC(=O)N(C)C(C(C)C)C(=O)OC5C)ccc(C)c4oc-3c(C)c(=O)c2N)C(C)OC(=O)C(C(C)C)N(C)C(=O)CN(C)C(=O)C2CCCN2C1=O (centres undefined) (I: TIP[Sar][NMeV] / II: TIP[Sar][NMeV]; ester I:1-I:C, II:1-II:C; linker I:N-II:N via Actinocin(1to9); configuration not given here)
active: SR leukemia 5.31% | RPMI-8226 leukemia -18.8% | OVCAR-5 ovarian -76.6% | OVCAR-4 ovarian -1.07% | IGROV1 ovarian -32.4% | OVCAR-3 ovarian 1.47% | NCI/ADR-RES ovarian -42.7%
inactive: SK-OV-3 ovarian 18.2%

O=C1C(=O)c2cc([N+](=O)[O-])ccc2-c2ccccc21
active: SR leukemia -7.48% | OVCAR-8 ovarian -58.6% | OVCAR-5 ovarian -79.2% | OVCAR-4 ovarian -97.6% | IGROV1 ovarian -72.5% | OVCAR-3 ovarian -94% | NCI/ADR-RES ovarian -74.2%
inactive: SK-OV-3 ovarian 55.7%

Cn1ccc(=Nc2ccc(NC(=O)c3ccc(N=c4ccn(C)c5ccc([N+](=O)[O-])cc45)cc3)cc2)cc1
inactive: SR leukemia 107% | OVCAR-8 ovarian 69.3% | OVCAR-5 ovarian 87.9% | OVCAR-4 ovarian 59.4% | SK-OV-3 ovarian 91.4% | IGROV1 ovarian 64.8% | OVCAR-3 ovarian 79.5% | HS 578T breast 100% | NCI/ADR-RES ovarian 106%

CCOc1ccc(C(CN2CCOCC2)C(C)=O)cc1OC (centres undefined)
inactive: SR leukemia 65.2% | OVCAR-5 ovarian 99.1% | OVCAR-4 ovarian 98.2% | SK-OV-3 ovarian 99.4% | IGROV1 ovarian 113% | OVCAR-3 ovarian 88.3% | HS 578T breast 97.7% | NCI/ADR-RES ovarian 107%

COc1ccc(C(OCC2OC(n3ccc(NC(=O)c4ccccc4)nc3=O)C(O)C2O)(c2ccccc2)c2ccccc2)cc1 (centres undefined)
inactive: SR leukemia 12.4% | OVCAR-8 ovarian 29% | OVCAR-4 ovarian 25.9% | SK-OV-3 ovarian 75.1% | IGROV1 ovarian 33.7% | OVCAR-3 ovarian 45.6% | HS 578T breast 61.7% | NCI/ADR-RES ovarian 38.1%

Cc1oc2c(C)c3oc(=O)cc(C)c3cc2c1CCl
active: SR leukemia -10%
inactive: OVCAR-8 ovarian 87.1% | OVCAR-5 ovarian 77.3% | SK-OV-3 ovarian 89.1% | IGROV1 ovarian 94.3% | OVCAR-3 ovarian 61.6% | HS 578T breast 77.6% | NCI/ADR-RES ovarian 83.7%

CCCOS(=O)(=O)c1ccccc1
inactive: SR leukemia 108% | OVCAR-8 ovarian 104% | OVCAR-5 ovarian 93% | OVCAR-4 ovarian 123% | SK-OV-3 ovarian 91.9% | IGROV1 ovarian 104% | OVCAR-3 ovarian 107% | HS 578T breast 126% | NCI/ADR-RES ovarian 110%

CC[n+]1ccc(Nc2ccc(NC(=O)c3ccc(Nc4cc[n+](CC)c5ccc([N+](=O)[O-])cc45)cc3)cc2)cc1
inactive: SR leukemia 75.7% | OVCAR-8 ovarian 79% | OVCAR-5 ovarian 107% | OVCAR-4 ovarian 56.8% | SK-OV-3 ovarian 84.5% | IGROV1 ovarian 115% | OVCAR-3 ovarian 91.8% | HS 578T breast 97% | NCI/ADR-RES ovarian 106%

CN(C)CCSC1=Nc2ccc(Cl)cc2C(c2ccccc2Cl)N(C)C1 (centres undefined)
inactive: SR leukemia 44.1% | OVCAR-8 ovarian 78.8% | OVCAR-5 ovarian 88.4% | OVCAR-4 ovarian 39.4% | SK-OV-3 ovarian 72% | IGROV1 ovarian 41.6% | OVCAR-3 ovarian 59.9% | HS 578T breast 24.2% | NCI/ADR-RES ovarian 66%

NNc1ccc(Cl)cc1Cl
inactive: SR leukemia 57.3% | OVCAR-8 ovarian 52.7% | OVCAR-5 ovarian 88.8% | OVCAR-4 ovarian 89.2% | SK-OV-3 ovarian 69.7% | OVCAR-3 ovarian 87.4% | HS 578T breast 84.1% | NCI/ADR-RES ovarian 53.5%

CC1=CC(=O)C=CC1(C)C(Cl)(Cl)Cl (centres undefined)
inactive: SR leukemia 94.2% | OVCAR-8 ovarian 90.3% | OVCAR-5 ovarian 101% | OVCAR-4 ovarian 114% | SK-OV-3 ovarian 94.3% | OVCAR-3 ovarian 116% | HS 578T breast 93.1% | NCI/ADR-RES ovarian 102%

Cc1ccc2cccc(OC(=O)Nc3cccc(C(F)(F)F)c3)c2n1
inactive: SR leukemia 36.9% | OVCAR-8 ovarian 53.5% | OVCAR-5 ovarian 83.7% | OVCAR-4 ovarian 73% | SK-OV-3 ovarian 108% | IGROV1 ovarian 58.2% | OVCAR-3 ovarian 32.3% | HS 578T breast 100% | NCI/ADR-RES ovarian 58.9%

CCN(CC)CC(O)CNc1ccc(NCC2CO2)c2c1C(=O)c1ccccc1C2=O (centres undefined)
active: SR leukemia -4.42% | OVCAR-5 ovarian -4.14% | IGROV1 ovarian -59.1% | OVCAR-3 ovarian -1.52% | HS 578T breast -40.4% | NCI/ADR-RES ovarian -1.62%
inactive: SK-OV-3 ovarian 22.5%

C1=C(c2ccccc2)c2ccccc2C1
inactive: SR leukemia 93.6% | OVCAR-8 ovarian 114% | OVCAR-5 ovarian 92% | OVCAR-4 ovarian 105% | SK-OV-3 ovarian 109% | IGROV1 ovarian 101% | OVCAR-3 ovarian 106% | HS 578T breast 95.2% | NCI/ADR-RES ovarian 101%

O=C1C=CC(=O)c2c(O)c(CO)c(CO)c(O)c21
inactive: SR leukemia 83.3% | OVCAR-5 ovarian 84.8% | OVCAR-4 ovarian 64.9% | SK-OV-3 ovarian 109% | IGROV1 ovarian 52.7% | OVCAR-3 ovarian 98.3% | HS 578T breast 113% | NCI/ADR-RES ovarian 97.2%

Oc1ccc2ccccc2c1N=Nc1ccccn1
inactive: OVCAR-8 ovarian 15.6% | OVCAR-5 ovarian 46.8% | SK-OV-3 ovarian 33.6% | IGROV1 ovarian 25% | OVCAR-3 ovarian 20.7%
active: SR leukemia 8.18% | OVCAR-4 ovarian -6.48% | NCI/ADR-RES ovarian 0.488%

O=C(c1ccccc1)N(CCCl)C(=O)N(CCCl)C(=O)c1ccccc1
inactive: SR leukemia 94.4% | OVCAR-5 ovarian 91% | OVCAR-4 ovarian 105% | SK-OV-3 ovarian 104% | IGROV1 ovarian 103% | OVCAR-3 ovarian 107% | HS 578T breast 110% | NCI/ADR-RES ovarian 91.8%

Cc1cc(N/N=C/c2ccccn2)nc2ccccc12
active: OVCAR-8 ovarian 6.78% | NCI/ADR-RES ovarian 7.9%
inactive: SR leukemia 11.5% | OVCAR-5 ovarian 37.9% | OVCAR-4 ovarian 16.4% | SK-OV-3 ovarian 31.6% | OVCAR-3 ovarian 28.6% | HS 578T breast 74.8%

CCCCOS(=O)(=O)c1ccccc1
inactive: SR leukemia 126% | OVCAR-8 ovarian 120% | OVCAR-5 ovarian 95.8% | OVCAR-4 ovarian 104% | SK-OV-3 ovarian 113% | IGROV1 ovarian 131% | OVCAR-3 ovarian 112% | HS 578T breast 107% | NCI/ADR-RES ovarian 107%
